# Screening results from PubChem BioAssay.
# ALDH1A1 block = ALDH1A1 (human) enzyme inhibition; P00352; Potency, µM (highest dose often 75.3 µM), most hits filed as inhibitors; AID 1030; Purified ALDH1A1, NADH fluorescence, propionaldehyde substrate; 220,000 tested, 7.3% active
# PNC assembly inh = perinucleolar compartment assembly inhibition; PC3M PTB-GFP, PNC prevalence imaging, 16 h; active compounds read low; activity change (PNC), negative = inhibition, % at 10 µM; 140,000 tested, 3.1% active; AID 2417;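 active = readout at or below -70, meaning at least 70% loss of cells showing the perinucleolar compartment, a nuclear body marking cancer cells; inconclusive = readout between -30 and a set limit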
#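 PC3M cells stably expressing PTB-GFP, 750–1000 cells/well, treated 16 h at 37 °C with compound (23 nl of library stock), in duplicate. After paraformaldehyde fixation and Hoechst stain, imaged at 20x; PNC prevalence scored by image analysis.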
# HPGD inh = HPGD (human) dehydrogenase inhibition; P15428; purified HPGD, NADH fluorescence kinetic, PGE2 substrate; Potency, µM, usual class: inhibitors; 150,000 tested, 4.3% active; AID 894
#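 20 nM HPGD preincubated 15 min at room temperature with compound in 50 mM Tris-HCl pH 8, 0.01% Tween 20. Started with 1 mM NAD+ and 30 uM prostaglandin E2; NADH fluorescence (360/450 nm) read 5 times over 30-s intervals, last minus first.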
# 12-hLO inh = 12-hLO (ALOX12) enzyme inhibition; 150,000 tested, 0.12% active; Potency, µM (highest dose often 57.1 µM), usual class: inhibitors; P18054; purified 12-hLO, xylenol orange hydroperoxide absorbance; active = well fitted inhibition curve with a large enough effect; inconclusive = small, poorly fitted or top-dose-only effect; also: nearly all actives have a fitted effect of over 55% in size
# Target sequence (P18054 whole entry, looked up): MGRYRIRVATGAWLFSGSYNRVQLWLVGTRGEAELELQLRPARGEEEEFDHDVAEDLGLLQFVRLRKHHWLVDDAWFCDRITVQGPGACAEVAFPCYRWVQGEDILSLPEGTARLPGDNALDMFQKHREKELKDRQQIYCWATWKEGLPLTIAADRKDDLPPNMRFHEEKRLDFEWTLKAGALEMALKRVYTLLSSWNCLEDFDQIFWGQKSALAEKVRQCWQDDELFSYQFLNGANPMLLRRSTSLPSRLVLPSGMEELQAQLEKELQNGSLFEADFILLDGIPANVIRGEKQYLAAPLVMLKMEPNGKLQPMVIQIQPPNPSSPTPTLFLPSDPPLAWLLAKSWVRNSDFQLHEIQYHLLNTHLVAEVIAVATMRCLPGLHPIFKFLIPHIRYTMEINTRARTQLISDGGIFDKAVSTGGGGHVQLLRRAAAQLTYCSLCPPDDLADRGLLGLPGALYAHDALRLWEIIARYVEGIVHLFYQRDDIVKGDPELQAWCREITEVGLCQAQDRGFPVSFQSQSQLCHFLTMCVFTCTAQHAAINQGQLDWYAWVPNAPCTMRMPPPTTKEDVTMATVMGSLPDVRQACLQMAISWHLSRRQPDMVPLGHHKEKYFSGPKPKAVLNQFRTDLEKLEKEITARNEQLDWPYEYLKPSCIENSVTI
#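 Xylenol orange chromogenic assay: hydroperoxide from 12hLO oxidises Fe(II), giving red-shifted Fe(III)-XO absorbance. Conditions: 150 nM enzyme, 40 uM arachidonic acid, 25 mM Hepes pH 7.0, 0.01% Triton X-100, 30 min, room temperature.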
# Lamin A splicing = LMNA splicing modulation; Potency, µM (doses to about 46.1 µM), hits mostly inhibitors; 200,000 tested, 0.01% active; HeLa LMNA splicing GFP/RFP minigene ratio, 48 h; active = well fitted inhibition curve with a large enough effect in the signal ratio, with a control signal flat, not every such curve was filed as active; inconclusive = small, poorly fitted or top-dose-only effect, or effect the other way, or a change in a side signal; the % refers to the signal ratio
#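 S3 HeLa stable clones carrying a lamin A-EGFP splicing minigene plus DsRed2 were seeded at 600 cells/well in Opti-MEM with 2% FBS, pin-dosed and incubated 48 h at 37°C. Acumen cytometry (488 nm) gave the GFP/RFP total-intensity ratio.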
# Hits are given with their value; – = inactive; ? = inconclusive; · = no result given; [ ] = another dose, or the depositor's remark. Shown are actives, neighbours in structure and some others; about 10% of the full set was active somewhere. Unless noted, calls follow the shape of the dose curve; as a rule, active = well fitted inhibition curve with a large enough effect (not every such curve was filed as active); inconclusive = small, poorly fitted or top-dose-only effect, or another doubt; inactive = no such curve, though single readings can be large or run the other way.
SMILES,ALDH1A1 block,PNC assembly inh,HPGD inh,12-hLO inh,Lamin A splicing
C#CCNC(=O)C1=C[C@H](c2ccc(C(F)(F)F)cc2)C[C@H](OCc2ccc(CO)cc2)O1,28µM,·,·,·,·
COc1ccccc1C1CC(=O)Oc2cc3c(cc21)OCO3 (stereo unspecified),?,·,–,–[0.00818 µM],·
CCN(CC)CCCCn1c(-c2ccccc2)nc2c(Nc3ccccc3)nc(C)nc21,–,·,–,–,·
CCC(=O)Nc1cccc2c1C(=O)N(C)C2=O,–,-111,?,–,–
CC(=O)c1ccc(N2CCN(C(=O)c3cc4cc5cc(C)ccc5nc4s3)CC2)cc1,·,·,·,·,–
CC1=CC(c2ccccc2)n2nc(NS(=O)(=O)c3ccc(C)cc3)nc2N1 (stereo unspecified),0.631µM,–,?,–,–
CC1=C(C(=O)Nc2ccccc2C)C(c2ccco2)n2ncnc2N1 (stereo unspecified),·,·,·,·,–
COCc1cc(C)nc2sc(C(=O)N3CCCCC3)c(N)c12,18µM,?,0.25µM,–,–
Cc1ccc2oc3c(c(=O)c2c1)C(c1cccc(Cl)c1)N(CCCN1CCOCC1)C3=O (stereo unspecified),13µM,?,–,–,–
O=C(Cn1c(O)c(/C=C2\C=Nc3ccccc32)sc1=O)N1CCOCC1,–,·,·,·,·
CCCC(=O)Nc1ccc(S(=O)(=O)N2CCOCC2)cc1,3.2µM,?,–,–,–
COCCn1nnnc1C(c1ccc(OC)cc1OC)N1CCN(c2ccccc2)CC1 (stereo unspecified),7.9µM,–,–,–,–
COc1ccccc1CCNC(=O)C1CCCO1 (stereo unspecified),–,–,18µM,–,–
COc1ccc(CCNC(=O)c2ccc3nc(-c4ccco4)c(-c4ccco4)nc3c2)cc1OC,0.316µM,–,?,–,–
O=C(O)Cc1sc(-c2ccccc2)nc1-c1ccccc1,–,–,–,–,–
CCOc1ccc(NC(=O)c2cnc(N3CCCC3)nc2C)cc1,·,·,·,·,–
CCCC(=N)C1=C(O)CC(CC(C)SCC)CC1=O (stereo unspecified),–,–,–,–,–
CS(=O)(=O)N1CCN(c2ccc(NC(=O)CSc3ccc(Cl)cc3)cc2)CC1,–,–,–,–,–
COc1ccc(Cl)cc1NC(=O)C(C)N(C)Cc1cccc(Cl)c1Cl (stereo unspecified),–,-101,·,–,?
CC(C)Sc1nnc(NC(=O)C2CC2)s1,0.05µM,?,–,–,?
Cc1cc(C)c(NC(=O)NC2CCCCC2)c(C)c1,–,-113,–,–,–
OCCN1CCN(C(=S)c2ccc(Cl)c(Cl)c2)CC1,?,–,14µM,–,–
CN(C)S(=O)(=O)c1cc(NC(=O)CN2CCN(c3ccccc3)CC2)ccc1Cl,–,–,–,–,–
CCOc1ccc(C(=O)Nc2ccccc2NC(C)=O)cc1OCC,–,·,·,·,·
CC12CN3CC(C)(CN(C1)C3c1ccc(Cl)cc1Cl)C2O (stereo unspecified),–,–,–,–,–
SMILES,ALDH1A1 block,PNC assembly inh,HPGD inh,12-hLO inh,Lamin A splicing
CCn1c(C)cc(/C=C2\NC(=O)N(CC(=O)Nc3ccc(F)cc3)C2=O)c1C,–,·,·,·,·
O=C1N/C(=N/O)S/C1=C/c1cccnc1,–,·,·,·,·
COc1ccc(Cc2nn3c(-c4ccccc4OC)nnc3s2)cc1,11µM,–,28µM,–,–
COc1ccc(N(Cc2cccs2)C(=O)COc2ccc([N+](=O)[O-])cc2)cc1,·,·,·,·,–
COc1ccc(OC)c(C2CC(=O)NC(SC)=C2C#N)c1 (stereo unspecified),–,–,–,–,–
O=S(=O)(Nc1ccc(Cc2ccncc2)cc1)c1cccs1,–,–,28µM,–,–
N[C@@H](CSc1nc2ccccn2c1[N+](=O)[O-])C(=O)O,–[13.5 µM],·,–,–[11.4 µM],·
COc1ccc(OC)c(N=c2ssnc2Cl)c1,1.58µM,–,3.16µM,8.91µM,–
COc1ccc(C(C)=O)cc1COC(=O)c1ccc(S(=O)(=O)N(C)C)cc1,7.1µM,·,·,·,·
CC(C)(C)NC(=O)CSCc1c(Cl)cccc1Cl,–,?,25µM,–,–
COC(=O)c1c(C)oc(C)c1S(=O)(=O)NCc1ccco1,–,·,·,·,·
Cc1ccc(C(=O)NC=C(Cl)Cl)cc1,–,?,28.2µM,–,–
COc1cccc(Cn2c(CNS(=O)(=O)c3ccc(F)c(Cl)c3)nc3cccnc32)c1,·,·,·,·,–
Clc1cccc(NCc2nnc3n2CCCCC3)c1,–,·,·,·,·
CCc1cccc2c(C(=O)CSc3nncn3-c3ccc(OC)cc3)c[nH]c12,–,-104,–,–,?
CC(OC(=O)c1oc2ccccc2c1CSC1CCCCC1)C(=O)NC(N)=O (stereo unspecified),2µM,–,–,–,?
CC(=O)c1ccc(OCC(=O)c2ccc(-c3ccccc3)cc2)cc1,–,-87,–,–,?
CCN(CC)S(=O)(=O)c1cccc(-c2nnc(-c3ccc(C)cc3)o2)c1,11µM,?,–,–,–
O=C(NC1CCCCC1)c1ccc2c(c1)N(Cc1cccc(F)c1)C(=O)c1ccccc1S2,·,·,·,·,–
Cc1ccc(S(=O)(=O)N2CCN(S(=O)(=O)N3CCOCC3)CC2)cc1C,–,–,–,–,–
COc1cc(-n2nnnc2SC)c(OC)cc1Cl,–,·,·,·,–
COc1ccc(NC(=O)CSC2=Nc3ccccc3C3=NC(CC(=O)NCc4ccc(F)cc4)C(=O)N23)cc1 (stereo unspecified),·,·,·,·,–
